# From PubChem
# L3MBTL1 block: inhibitors of human L3MBTL1; Q9Y468; AlphaScreen L3MBTL1–H3K9me1 peptide binding; Potency, µM (top dose mostly 57.1 µM), most hits filed as inhibitors; 230,000 tested, 0.66% active; AID 485360; also: nearly all actives have a fitted effect of over 60% in size
#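 First, the protein-peptide complex forms for 30 min at room temperature (L3MBTL1 50 nM, biotinylated H3K9me1 peptide 75 nM). Next, compounds are pin-transferred and incubated 30 min. Finally, AlphaScreen beads are added and read after 30 min.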
# BAZ2B block: inhibitors of human BAZ2B bromodomain; Q9UIF8; AlphaScreen BAZ2B-H3K14Ac peptide displacement; Potency, µM (highest dose often 114 µM), hits mostly inhibitors; 360,000 tested, 4.4% active; also: nearly all actives have a fitted effect of over 60% in size
#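 AlphaScreen displacement: compounds (up to 110uM) incubated 30 min at room temperature with a preformed 50 nM BAZ2B/50 nM biotinylated H3K14Ac peptide complex in PBS pH 7.4 with Tween-20. Donor and acceptor beads at 10 ug/mL final added, 20 min light-protected before reading.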
# HP1b chromo inh: HP1-beta chromodomain-methylated histone interaction inhibition. P83916. AlphaScreen HP1-beta / biotin-H3K9me3 peptide binding. Potency, µM (doses to about 114 µM), usual class: inhibitors. 390,000 tested, 0.56% active. AID 540317; also: nearly all actives have a fitted effect of over 70% in size
#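 AlphaScreen: HP1-beta (50 nM) preformed 30 min with biotin-H3(1-18)K9me3 peptide (50 nM) in PBS pH 7.4, 0.01% Tween-20. Compound added for 30 min at RT, then streptavidin donor/nickel chelate acceptor beads (10 ug/mL) for 30 min.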
# G9a block: blocks human histone lysine methyltransferase G9a. Q96KQ7. G9a H3K9 monomethylation, AlphaScreen, 2 h. Potency, µM (titrated, usually from 102 µM), actives largely listed as inhibitors. 350,000 tested, 8.8% active. AID 504332; also: nearly all actives have a fitted effect of over 75% in size
#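 AlphaScreen read-out: biotin-H3K9 peptide (500 nM) methylation by 20 nM enzyme with 20 uM SAM, 2 h at room temperature after 15 min compound preincubation; anti-monomethyl H3K9 antibody plus donor/acceptor beads, 10 min dark.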
# JMJD2A Tudor inh: inhibitors of human JMJD2A Tudor domain | O75164 | AlphaScreen JMJD2A-Tudor / H3K4me3 peptide binding | Potency, µM (doses to about 114 µM), actives largely listed as inhibitors | 390,000 tested, 4.4% active | AID 504339; also: nearly all actives have a fitted effect of over 50% in size
# JMJD2E inh-1: inhibitors of human JMJD2E demethylase, 8HQ series round 1 | shares compounds with BAZ2B block | JMJD2E demethylase, FDH-coupled NADH fluorescence | Potency, µM (highest dose often 57 µM), usual class: inhibitors | 130 tested, 89% active
# ME-1 prolif: ME-1 cell growth inhibition | 140 tested, 20% active | shares compounds with BAZ2B block | ME-1 cell proliferation, ATP luminescence, 48 h | Potency, µM (titrated, usually from 56.1 µM), most hits filed as inhibitors
# JMJD2E inh-2: confirmation of inhibitors of human JMJD2E demethylase | 140 tested, 93% active | shares compounds with JMJD2A Tudor inh | AID 2677 | Recombinant JMJD2E, FDH-coupled NADH fluorescence (FDH is formaldehyde dehydrogenase) | Potency, µM (highest dose often 56.8 µM), hits mostly inhibitors
# FDH inh: blocks Pseudomonas putida formaldehyde dehydrogenase, flagging JMJD2E artifacts. shares compounds with JMJD2A Tudor inh. FDH enzyme assay, NADH fluorescence kinetic. Potency, µM (highest dose often 56.7 µM), most hits filed as inhibitors. 140 tested, 10% active
# JMJD2E MALDI inh: blocks demethylation by human JMJD2E in a MALDI-TOF-MS assay; shares compounds with JMJD2A Tudor inh; recombinant JMJD2E demethylation, MALDI-TOF-MS; Potency, µM, actives largely listed as inhibitors; 45 tested, 90% active; AID 2688;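 active = compounds whose IC50 for blocking JMJD2E demethylation is below 100 µM; inconclusive = dose dependent effect but IC50 above 100 µM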
# Hits are given with their value; i = inactive; ? = inconclusive; nt = no result given; [ ] = remark or other dose. In the library only some 11% were active in any assay of this set; here they are far more common. Unless noted, calls follow the shape of the dose curve; as a rule, active = well fitted curve in the direction sought with a large enough effect; inconclusive = small, poorly fitted or top-dose-only effect, or another doubt; inactive = no such curve, though single readings can be large; an effect the other way counts as inactive or inconclusive.
SMILES,L3MBTL1 block,BAZ2B block,HP1b chromo inh,G9a block,JMJD2A Tudor inh,JMJD2E inh-1,JMJD2E inh-2,FDH inh,JMJD2E MALDI inh,others
O=C(/C=C/c1ccco1)Nc1nc(-c2ccccc2)cs1,i,?,i,?,i,nt,nt,nt,nt,
Cc1ccc(-n2nnc3c(sc4nc(C)c(C)cc43)c2=O)cc1Cl,nt,i,i,i,i,nt,nt,nt,nt,
O=C1CSC(=S)N1/N=C/c1ccc(O)c(O)c1O,1.12µM,2.82µM,1.78µM,1.26µM,3.16µM,nt,nt,nt,nt,ME-1 prolif=?
O=C(Nc1ccc(O)c2ncccc12)c1ccccc1F,nt,nt,nt,nt,28.2µM,7.08µM,7.08µM,i,24.8,
O=S(=O)(Nc1ccc(O)c2ncccc12)c1ccccc1F,nt,nt,nt,nt,25.1µM,6.46µM,6.46µM,i,4.36,
O=C(Nc1ccccc1F)Nc1ccc([N+](=O)[O-])cc1Cl,i,i,i,i,i,nt,nt,nt,nt,
Oc1ccc(-c2nn[nH]n2)c2cccnc12,nt,nt,nt,nt,14.1µM,2.89µM,2.57µM,i,25.7,
Oc1ccc(CNc2cccc(F)c2F)c2cccnc12,25.1µM,39.8µM,nt,1.12µM,nt,2.51µM,2.51µM,i,nt,
COc1cccc(-n2c(=O)c3c(C)c(C)sc3n(CC(=O)Nc3ccccc3OC)c2=O)c1,nt,i,i,i,i,nt,nt,nt,nt,
Oc1ccc(CNc2ccccn2)c2cccnc12,nt,nt,nt,nt,39.8µM,7.94µM,11.5µM,i,32.9,
Oc1ccc(-c2ccccc2F)c2cccnc12,nt,nt,nt,nt,79.4µM,?,9.13µM,i,34.4,
CSc1nsc(SCC(=O)NCc2ccc(C)cc2)n1,i,i,i,i,i,nt,nt,nt,nt,
CCc1sc(N)nc1-c1ccccc1,i,?,i,?,i,nt,nt,nt,nt,ME-1 prolif=i
Oc1ccc(CNc2ccccc2Cl)c2cccnc12,nt,nt,nt,nt,56.2µM,2.51µM,2.51µM,i,27.1,
Oc1ccc(NCc2ccccc2F)c2cccnc12,nt,nt,nt,nt,50.1µM,?,2.57µM,i,19.1,
NC(=O)/C(N=Nc1ccccc1)=N/Nc1ccccc1,i,i,i,i[2.33 µM],?,nt,nt,nt,nt,
O=C(CCCCn1c(=O)c2ccccc2n(CC(=O)Nc2ccc(F)cc2F)c1=O)NCCc1ccccc1,nt,i,i,i,i,nt,nt,nt,nt,
Cc1ccc(C(=O)Nc2nnc(-c3ccco3)o2)cc1C,i,?,i,i,i,nt,nt,nt,nt,
CCCCCn1c(-c2ccc(OC)c(OC)c2)nc2ccccc21,nt,i,i,i,i,nt,nt,nt,nt,
Oc1ccc(Nc2ccccc2F)c2cccnc12,nt,nt,nt,nt,22.4µM,7.08µM,7.08µM,i,22.3,
O=C(c1ccc(-c2cc(O)c3ncccc3c2)cc1)N1CCNCC1,25.1µM,7.94µM,i,i[12.7 µM],20µM,15.8µM,15.8µM,i,nt,
Oc1cccc2cc(NCc3ccccc3F)cnc12,nt,nt,nt,nt,nt,32.4µM,20.4µM,i,nt,
COc1ccc(O)c(/C=N/Nc2nc3ccccc3[nH]2)c1,i,i,i,?,i,nt,nt,nt,nt,
CC(C)(C)OC(=O)CC(=O)NNC(=O)c1cc2ccccc2[nH]1,nt,nt,nt,nt,i,nt,nt,nt,nt,
Oc1ccc(CNc2ccccc2F)c2cccnc12,8.91µM,14.1µM,1.41µM,1µM,79.4µM,5.76µM,1.41µM,i,nt,
SMILES,L3MBTL1 block,BAZ2B block,HP1b chromo inh,G9a block,JMJD2A Tudor inh,JMJD2E inh-1,JMJD2E inh-2,FDH inh,JMJD2E MALDI inh,others
O=C(Nc1cccc(C(F)(F)F)c1)c1cccnc1N1CCN(CCO)CC1,i,i,i,i,i,nt,nt,nt,nt,
COc1cc(/C=C2/SC(=Nc3ccc(O)cc3)NC2=O)ccc1O,i,i,i,nt,i[11.4 µM],nt,nt,nt,nt,
CN(C)c1cc[n+](CC(=O)Nc2ccc(Oc3ccccc3)cc2)cc1,i,i,i,i,i,nt,nt,nt,nt,
Oc1cccc2cc(CNc3ccccc3F)cnc12,nt,nt,nt,nt,nt,?,3.24µM,i,nt,
Oc1ccc(CNc2ccc(C(F)(F)F)cc2Cl)c2cccnc12,?,79.4µM,nt,1.78µM,nt,11.2µM,11.2µM,i,nt,
Oc1ccc(CNc2ccc(F)cc2F)c2cccnc12,nt,nt,nt,nt,20µM,2.29µM,5.76µM,i,42,
CCc1ccc(NC(=O)c2ccc3c(c2)N(Cc2ccc(C)cc2)CCS3)cc1,nt,i,i,i,i,nt,nt,nt,nt,
Oc1ccc(CCc2ccccc2F)c2cccnc12,nt,nt,nt,nt,i,10µM,12.9µM,i,28.7,
COc1cc(O)c2c(c1)oc(=O)c1c3cc(O)c(O)cc3oc21,nt,nt,nt,nt,nt,nt,nt,nt,nt,ME-1 prolif=31.6µM
